This passage reports inhibition results from ChEMBL document CHEMBL3433997, “St. Jude Leishmania screening dataset” (2016).

Holding throughout (type): functional
Assay [1] deals with Solute carrier family 2, facilitated glucose transporter member 1 (Homo sapiens) (UniProt P11166). The assay is described as follows: ST_JUDE_LEISH: Cytotoxicity at 2uM final concentration against transgenic Leishmania Mexicana promastigotes LmGLUT1 that are glucose transport deficient and complemented with the human glucose transporter GLUT1. Activity is measured by DNA content using SYBR green in vitro.

Assay [2] has as its target Hexose transporter 1 (Plasmodium falciparum) (UniProt O97467). As to the kind of experiment: ST_JUDE_LEISH: Cytotoxicity at 2uM final concentration against transgenic Leishmania Mexicana promastigotes LmPfHT that are glucose transport deficient and complemented with the Plasmodium falciparum hexose transporter. Activity is measured by DNA content using SYBR green in vitro.

Assay [3] deals with Glucose transporter (Leishmania mexicana) (UniProt O61059). The assay is described as follows: ST_JUDE_LEISH: Cytotoxicity at 2uM final concentration against transgenic Leishmania Mexicana promastigotes LmGT2 that are glucose transport deficient and complemented with the L. Mexicana glucose transporter 2. Activity is measured by DNA content using SYBR green in vitro.

Solute carrier family 2, facilitated glucose transporter member 1 (Homo sapiens), sequence (P11166 whole entry): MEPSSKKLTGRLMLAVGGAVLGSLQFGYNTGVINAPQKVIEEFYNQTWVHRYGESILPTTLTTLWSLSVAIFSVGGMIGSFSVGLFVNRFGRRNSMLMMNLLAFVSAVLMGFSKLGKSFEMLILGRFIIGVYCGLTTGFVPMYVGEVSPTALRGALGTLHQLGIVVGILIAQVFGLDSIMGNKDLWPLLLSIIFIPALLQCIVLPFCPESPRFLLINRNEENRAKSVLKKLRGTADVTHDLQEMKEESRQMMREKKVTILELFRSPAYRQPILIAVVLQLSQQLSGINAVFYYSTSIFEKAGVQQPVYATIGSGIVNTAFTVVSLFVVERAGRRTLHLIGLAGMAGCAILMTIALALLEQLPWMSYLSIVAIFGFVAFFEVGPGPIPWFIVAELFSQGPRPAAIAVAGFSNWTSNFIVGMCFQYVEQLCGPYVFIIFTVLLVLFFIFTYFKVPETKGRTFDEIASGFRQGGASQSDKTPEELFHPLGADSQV

Take `COc1ccc2nccc([C@@H](O)CN3CCC(NCc4ccc5c(c4)NC(=O)C(C)S5)CC3)c2c1` (stereo partly specified): the inhibition in assay [1] was 12.2%; in assay [2], 1.99%; in assay [3], 4.38%.
For the compound `Cc1cc(NC(=O)c2sc3ccccc3c2O)no1`, the inhibition in assay [1] was determined as 2.41%; in assay [2], 1.84%; in assay [3], 0.64%.
Turning to `Nc1ccc2[nH]cc(C3CCN(CCC4CCN(C(=O)/C=C/c5ccc(Cl)c(Cl)c5)CC4)CC3)c2n1`, the inhibition in assay [1] is 1.27%; in assay [2] it was -0.31%; in assay [3], -0.02%.
With `Cc1noc(C)c1-c1ccc2c(Nc3ccc(C(F)(F)F)cc3)c(C(N)=O)cnc2c1`, the inhibition in assay [1] is 3.49%; in assay [2], 3.21%; in assay [3], -3.02%.
`Cc1cc(NCCC(=O)Nc2ccccc2)nc(NCCc2cccnc2)n1`: the figures for the inhibition in assay [1], in assay [2] and in assay [3] were 0.51%, 2.33% and 1.5%, respectively.
The like results for `COc1cccc(C(=O)N2CCOC(CCN3CCC(c4ccccc4)CC3)(c3ccc(Cl)c(Cl)c3)C2)c1` (stereo unspecified) were, in that order, 0.55%, -0.77% and -0.26%.
For `Cn1cccc1C(=O)C(=O)Nc1ccc(-c2ccc(-c3nc4cc(F)ccc4[nH]3)cc2)cc1`, the inhibition in assay [1] is 8.15%; in assay [2] it was -0.07%; in assay [3], -0.45%.
The like results for `COc1cc(CCNc2nc(NCc3cccc4ccccc34)nc(N3CCC(N)CC3)n2)ccc1O` were, in that order, 5.69%, 4.98% and 2.74%.
As to `OC(CN(Cc1ccccc1)Cc1ccccc1)Cn1c2ccc(Cl)cc2c2cc(Cl)ccc21` (stereo unspecified), the inhibition in assay [1] is -0.34%; in assay [2], 0.27%; in assay [3], 1.37%.
Regarding `NC(=O)c1sc(-n2cnc3ccccc32)cc1OCc1ccccc1[N+](=O)[O-]`, the inhibition came out at 8.87% in assay [1], 7.21% in assay [2] and 6.48% in assay [3].
Consider `CC(=O)N(C)c1cccc(CNc2cc(C)nc(Nc3ccc(C)cc3)n2)c1`, for which the results for the inhibition in assay [1], in assay [2] and in assay [3] were 4.41%, 4.95% and 0.91%, respectively.
As for `CN1C(=C2SC(=Nc3ccc4ncccc4c3)N(Cc3ccccc3)C2=O)Sc2ccc(Cl)cc21`, the inhibition in assay [1] turned out to be 1.22%; in assay [2] it was 2.08%; in assay [3], 1.06%.

Usually inhibition stands for the change of the read-out against control, counted positive when it falls.
